Screens as filed in PubChem.
Compounds with a hit are over-represented: about 4.1% of the library has one in this group of screens.
hgDAF-12 ag: activates the H. glycines DAF-12 receptor ligand-binding domain. HEK293 GAL4-hgDAF12 UAS-luciferase reporter, agonist luminescence; normalized to butyrate control. activation, % at 6.8 µM. 1.8% of 370,000 active;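 active = activation above a cutoff set at the mean of all screened compounds plus 3 SD, cut at about 10% in these data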;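 also: 0% = DMSO wells and 100% = sodium butyrate wells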
hcDAF12 agonist: H. contortus DAF-12 activation, primary screen. 1.4% of 370,000 active. HEK293 hcDAF-12 lit1-tk-luc reporter, luminescence; 0% DMSO, 100% Δ7-dafachronic acid. AID 652067. activation, % at 6.8 µM;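 active = activation above the mean of all tested compounds plus 3 SD, cut at about 5.5% in these data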;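 also: 100% = response to 3 µM Δ7-dafachronic acid high control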
DAX1 inh-1: inhibitors of human orphan nuclear receptor DAX1 (NR0B1) | P51843 | inhibition, % at 6.75 µM | HEK293 Gal4-DAX1 luciferase reporter, luminescence | AID 504766 | 0.99% of 340,000 active;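 active = inhibition above the mean over all tested compounds plus 3 SD, cut at about 4.2% in these data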;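 also: 0% = DAX1-transfected cells with DMSO and 100% = empty-vector control cells with DMSO; inhibition shows as a rise in luminescence from relieved DAX1 repression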
Target sequence (P51843 207-470 limits assumed): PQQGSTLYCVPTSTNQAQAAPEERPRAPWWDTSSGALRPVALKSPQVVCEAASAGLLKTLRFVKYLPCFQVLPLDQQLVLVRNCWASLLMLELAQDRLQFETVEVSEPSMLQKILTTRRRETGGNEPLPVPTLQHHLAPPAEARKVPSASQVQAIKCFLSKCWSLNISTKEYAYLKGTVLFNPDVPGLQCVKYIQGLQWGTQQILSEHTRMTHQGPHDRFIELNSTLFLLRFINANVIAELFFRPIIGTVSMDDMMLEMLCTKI
DAX1 inh-2: inhibitors of DAX1 repression of SF-1 activated StAR promoter; 1.1% of 370,000 active; inhibition, % at 6.8 µM; AID 652010; HEK293T StAR-luciferase reporter, SF-1/DAX-1 repression relief;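 active = inhibition above the mean over all tested compounds plus 3 SD, cut at about 3.6% in these data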;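 also: 0% = DAX-1 cells with DMSO and 100% = cells lacking DAX-1 with DMSO; higher inhibition means more luminescence from relief of DAX-1 repression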
ssDAF-12 act: activates DAF-12 receptor from parasite S. stercoralis. HEK293 ssDAF-12/GRIP1 lit1-tk-luc reporter, luminescence; % of 3 µM dafachronic acid response. activation, % at 6.8 µM. 1% of 370,000 active;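 active = activation above the mean over all tested compounds plus 3 SD, cut at about 0.9% in these data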;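 also: 0% = DMSO-only wells and 100% = 3 µM delta7-dafachronic acid wells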
An asterisk follows results filed as active; x = no result given.

SMILES | hgDAF-12 ag | hcDAF12 agonist | DAX1 inh-1 | DAX1 inh-2 | ssDAF-12 act
Cc1ccc(-c2nnc(Cc3ccc([N+](=O)[O-])cc3)o2)cc1 | 12* | 3 | 2 | 1 | -1
O=C(O)c1cccc(Cn2c(Cl)c(/C=N/NC(=O)c3ccc(O)cc3)sc2=O)c1 | -4 | 0 | 4.6* | 0 | -1
COc1ccc(S(=O)(=O)N2CCCc3nc(C)c(C)cc32)cc1 | -3 | -1 | x | 1 | -1
Cc1c(Cc2ccccc2)c(=O)oc2cc(OC(C)C(=O)NCC3CCC(C(=O)O)CC3)c(Cl)cc12 (centres undefined) | 0 | -2 | 4.6* | 0 | -2
COC(=O)C[C@H]1CC[C@H]2[C@H](COc3ccc(NC(=O)c4cccs4)cc3C(=O)N2C)O1 | 4 | -2 | x | 1 | -2
Cc1ccc2c(c1)C1CS(=O)(=O)N(CC(C)C)CN1C2 (centres undefined) | 0 | -2 | x | 0 | -1
CSCc1ccc(C(=O)OCc2nc3ccccc3s2)o1 | 12* | 6.2* | 1 | 1 | 0
Cc1ccc(NC(=O)c2cc(=O)c3ccccc3o2)cc1S(=O)(=O)N1CCCCC1 | -2 | -1 | -1 | -1 | -2
Cc1ccc(Cl)cc1N1CCN(C(=O)Cc2c(C(=O)O)[nH]c3ccccc23)CC1 | -2 | 5 | 1 | 0 | 1.2*
O=C(c1ccc(Cl)cc1)c1cnc(Nc2ccccc2Cl)s1 | 13* | 2 | 2 | 1 | 0
CCOC(=O)[C@@]12CCCC3=C1N(CCC3)C(=O)[C@H]2CC(=O)NCc1cccc2ccccc12 | 0 | -1 | x | 1 | -2
Cc1ccc2c(c1)sc1nc(=O)n(-c3ccccc3)c(=O)n12 | 12* | 2 | 3 | 2 | -1
C/C(=N\Nc1ccc(Cl)c(C(=O)O)c1)c1ccc[nH]1 | 5 | 6.4* | -1 | 3 | 0
O=S(=O)(NCCCc1ccccc1)c1ccc(F)c(F)c1 | 1 | -2 | 4.8* | 0 | -1
O=C(Nc1cccc(F)c1)OC1CC2CC1[C@H]1CCCCN1[C@H]2Cc1ccccc1 (some centres undefined) | -2 | 0 | x | 0 | -1
CCOC(=O)[C@@]12CCCC3=C1N(CCC3)C(=O)[C@H]2CC(=O)NCc1ccccc1 | -1 | -2 | x | 0 | -1
COc1cccc(C(=O)NCCC2=CCCCC2)c1 | 12* | 4 | -2 | 3 | 0
Cc1cc(NC(=O)CSc2nnc(Cc3ccccc3)o2)no1 | 0 | -1 | 5.1* | 0 | -1
CC(=O)N1CCc2cc(S(=O)(=O)NCCC(=O)N(C)C3CCCCC3)ccc21 | 0 | -1 | x | -1 | -2
COc1cccc(CNC(=O)[C@H]2CCCN2C(=O)[C@H]2CCCN2C(=O)c2ccc(Cl)cc2)c1 | -1 | -1 | x | 0 | 0
CCN(CC)c1ccc(NC(=O)/C=C\c2ccccc2Cl)cc1 | 7 | -1 | 1 | 1 | -2
O=C(Cn1nc(-c2ccccc2F)ccc1=O)Nc1ccc(S(=O)(=O)N2CCCCCC2)cc1 | -3 | 0 | 6.6* | 0 | -1
COC(=O)CCN(C1CCCCC1)S(=O)(=O)c1ccc(S(=O)(=O)N2CCCCC2)cc1 | 0 | 5.8* | 1 | 0 | -1
NS(=O)(=O)c1ccc(NC(=O)c2ccc(-c3ccccc3)cc2)cc1 | 3 | 0 | x | 1 | -1
CCN(CC)C(=O)[C@H]1C[C@H](CC(=O)NCCN2CCOCC2)C(=O)N2CCc3c([nH]c4ccc(Cl)cc34)[C@]12C | -4 | -2 | -1 | 1 | -1
SMILES | hgDAF-12 ag | hcDAF12 agonist | DAX1 inh-1 | DAX1 inh-2 | ssDAF-12 act
O=C(c1ccccc1)C12COc3ccccc3C1ON=C2c1ccccc1 (centres undefined) | 0 | 0 | x | 1 | -1
CC(O)CNc1nc2sc3c(c2c(=O)n1CCc1ccccc1)CCCCC3 (centres undefined) | 2 | 0 | 6.5* | -1 | -1
Cc1cc(C(=O)NNC(C)Cc2ccccc2)no1 (centres undefined) | 5 | -2 | 4.3* | 1 | -1
COC(=O)[C@]12C=CCN1[C@@H](c1ccc(C(F)(F)F)cc1)c1c(c3ccccc3n1S(=O)(=O)c1ccc(C)cc1)C2 | 2 | 4 | x | 0 | -1
CCc1ccc(Oc2c(Cl)cnn(-c3ccc(C)cc3)c2=O)cc1 | 0 | 0 | x | x | -2
CN(C)CC(=O)N[C@H]1C[C@@H]2O[C@@H](CO)CC[C@@H]2O[C@@H]1CCc1ccc(-c2ccc(F)cc2)cc1 | -1 | -3 | x | -1 | -2
O=C(NCCc1ccccc1)c1cccnc1 | 11* | 1 | 2 | 1 | -1
O=C(Nc1nc2ncccn2c1-c1ccc(F)c(F)c1)c1ccccc1 | 2 | 2 | x | -2 | -1
O=C(COC(=O)c1cc2c(s1)CCC2)Nc1ccc(F)cc1 | -2 | 2 | 4.5* | 0 | 0
COC(=O)c1cnn(-c2ccccc2)c1C(OC)OC | 1 | 0 | 4.5* | 0 | -1
O=C(/C=C/Nc1ccc(F)cc1F)c1ccc(Br)cc1 | 6 | 4 | x | 1 | -1
CS(=O)(=O)Nc1ccc(C(=O)Nc2ccccc2Cl)cc1 | 5 | 0 | x | 0 | -1
CCCCOCCCNC(=O)C[C@H]1C[C@@]2(C(=O)OC)C(=C[C@H](COCc3ccccc3)O[C@@H]2C)N(Cc2ccc(Cl)cc2Cl)C1=O | 7 | -2 | x | -1 | -1
Nc1ccccc1C(=O)N/N=C1/C2CN3CCN(C2)CC1(Cc1ccccc1)C3 | 8 | 2 | 4.5* | 2 | 0
COc1ccc(N=c2sc3ccccc3n2C)cc1 | 11* | 6.1* | 5.6* | 4.5* | 0
CCOC(=O)[C@]12CCCCC/C=C\1N(CCc1ccc(Cl)cc1)C(=O)[C@H]2CC(=O)N1CCN(C(=O)C2CC2)CC1 | -3 | -1 | x | -1 | -1
COc1cccc(N/C=C/C(=O)c2ccc(Br)cc2)c1 | 11* | 4 | 2 | 4.4* | 0
CC1CCCCN1C(=O)c1cc(-c2ccc3c(c2)OCO3)on1 (centres undefined) | 11* | 5 | 3 | 2 | 0
CCOC(=O)C(Cc1ccccc1)NC(=O)CCc1c(C)nc2nc(C)nn2c1C (centres undefined) | -1 | 1 | 0 | -1 | -1
C=CCc1cc(Cl)ccc1OCCNCCCOC | -1 | -2 | 7.1* | -1 | -2
CC(=O)c1ccc(NC(=O)CSc2nc(N)c3cc4c(nc3n2)CCCC4)cc1 | 4 | 1 | -1 | 0 | -2
Cn1c(O)c(N=NC(=O)Cc2c[nH]c3ccccc23)c2ccccc21 | -4 | 0 | 2 | -1 | -1
Cc1ccc(-c2nc3ccc(C(=O)O)cc3nc2-c2ccc(C)cc2)cc1 | -1 | 0 | 4 | -1 | -1
Cn1ccsc1=NC(=O)c1ccccc1F | 5 | -1 | 0 | 0 | -1
COC1CCN(C(=O)C2CCC(=O)N(C3CCCCCC3)C2)CC1 (centres undefined) | 5 | 6.3* | 1 | 1 | 0
Nc1nccnc1C(=O)N/N=C/c1ccco1 | 6 | 1 | 6.9* | 1 | -1
CCCC[C@H]1C2CC(OC(=O)NCCCC(=O)OCC)C(C2)[C@H]2CCCCN21 (some centres undefined) | 0 | -2 | x | 0 | -1
COC(=O)CSc1nnc(NC(=O)/C=C\c2ccc3c(c2)OCO3)s1 | -3 | -1 | 0 | 0 | -1
